This is part of a sample that, as a whole, favours compounds with a hit. Of some 83,000 tested, about 20% had one in any assay.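 Cells were grown in 96-well plates and exposed to the test compound at a single concentration for 48 hours; results are reported as percent growth, with values below 10 considered active.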 A number with no mark means an inactive call. Activity calls are given as the source filed them.

Common to all, as to experiment: NCI-60 one-dose screen, 48 h (100 = growth as untreated, 0 = no growth, -100 = all killed)
For one experiment, the system named is K-562 leukemia. The following applies: 10 µM unless noted.
Another experiment relates to MALME-3M melanoma. The following applies: 10 µM unless noted.
A further experiment has as its system MDA-MB-231 breast. The following applies: 10 µM unless noted.
Another experiment deals with RXF 393 renal. The following applies: 10 µM unless noted.
A further experiment relates to SF-268 CNS. The following applies: 10 µM unless noted.
A further experiment has as its system SF-295 CNS. The following applies: 10 µM unless noted.
The subject of another experiment is SF-539 CNS. The following applies: 10 µM unless noted.
For another experiment, the system named is UACC-257 melanoma. The following applies: 10 µM unless noted.
For the next experiment, the system named is M14 melanoma. The following applies: 10 µM unless noted.
Another experiment has as its system HCT-15 colon. The following applies: 10 µM unless noted.
The subject of another experiment is HT29 colon. The following applies: 10 µM unless noted.
For a further experiment, the system named is SNB-75 CNS. The following applies: 10 µM unless noted.
For the next experiment, the system named is SNB-19 CNS. The following applies: 10 µM unless noted.
The next experiment deals with U251 CNS. The following applies: 10 µM unless noted.
The test system of a further experiment is PC-3 prostate. The following applies: 10 µM unless noted.
Another experiment concerns SK-MEL-5 melanoma. The following applies: 10 µM unless noted.
Another experiment concerns UACC-62 melanoma. The following applies: 10 µM unless noted.
The subject of the next experiment is LOX IMVI melanoma. The following applies: 10 µM unless noted.
The subject of the next experiment is SK-MEL-28 melanoma. The following applies: 10 µM.
Another experiment concerns SK-MEL-2 melanoma. The following applies: 10 µM unless noted.

Regarding `O=C(NCCCN1CCC(N2CCCCC2)CC1)C1=Cc2cc(Br)ccc2OC1`, the growth in the experiment with K-562 leukemia is 14.8%; in the experiment with MALME-3M melanoma, 97.9%; with MDA-MB-231 breast, 17.6%; with RXF 393 renal, 52.3%; in the experiment with SF-268 CNS it was 50.2%; in the experiment with SF-295 CNS, 3.29% (active). Besides, the growth with SF-539 CNS was 87.4%; in the experiment on UACC-257 melanoma, 59.8%; in the experiment with M14 melanoma, 38.7%; with HCT-15 colon, 41.1%; in the experiment on HT29 colon, 17.9%; in the experiment on SNB-75 CNS it was 44.7%. The growth with SNB-19 CNS is 58.8%; with U251 CNS, 37%; with PC-3 prostate, 17.5%; with SK-MEL-5 melanoma it was 68%; in the experiment with UACC-62 melanoma, 53.6%; with LOX IMVI melanoma it was 31.3%. Moreover, the growth is 80.9% with SK-MEL-28 melanoma and 35.5% in the experiment on SK-MEL-2 melanoma.
In the case of `O=C1OC(c2ccccc2)(c2ccccc2)c2ccsc21`, the growth in the experiment with K-562 leukemia was 87%; in the experiment on MALME-3M melanoma it was 87.2%; in the experiment with MDA-MB-231 breast, 100%; in the experiment on RXF 393 renal, 114%; in the experiment on SF-268 CNS, 97.3%; in the experiment with SF-295 CNS, 97.2%. The growth was 98.9% in the experiment with SF-539 CNS; 103% in the experiment on UACC-257 melanoma; 106% in the experiment with M14 melanoma; 95.2% with HCT-15 colon; 102% in the experiment with HT29 colon; 103% with SNB-75 CNS. Besides, the growth was 102% in the experiment on SNB-19 CNS; 102% in the experiment on U251 CNS; 101% with PC-3 prostate; 102% in the experiment with SK-MEL-5 melanoma; 94.1% in the experiment on UACC-62 melanoma; 103% in the experiment with LOX IMVI melanoma. The growth in the experiment on SK-MEL-28 melanoma was 112%; in the experiment with SK-MEL-2 melanoma, 94%.
On to `Cc1ccc(N=NC2C(=O)N(c3ccc(Cl)cc3)N(c3ccc(Cl)cc3)C2=O)cc1`, for which the growth with K-562 leukemia was 94.1%; with MALME-3M melanoma, 98%; in the experiment on MDA-MB-231 breast, 91.7%; in the experiment with RXF 393 renal, 113%; with SF-268 CNS, 100%; in the experiment on SF-295 CNS it was 93.9%. The growth in the experiment on SF-539 CNS is 100%; in the experiment on UACC-257 melanoma, 86.8%; in the experiment on M14 melanoma, 102%; with HCT-15 colon, 98.3%; in the experiment with HT29 colon, 104%; with SNB-75 CNS, 84.1%. Moreover, the growth in the experiment on SNB-19 CNS is 91.1%; with U251 CNS it was 99%; with PC-3 prostate, 93.4%; in the experiment on SK-MEL-5 melanoma it was 91.6%; in the experiment on UACC-62 melanoma, 92.4%; in the experiment with LOX IMVI melanoma it was 96.6%. The growth was 99.1% in the experiment on SK-MEL-28 melanoma and 105% with SK-MEL-2 melanoma.
Turning to `CCCN1CCN(c2ccc3nc(-c4ccc5nc(-c6cc(OC)ccc6OC)[nH]c5c4)[nH]c3c2)CC1`, the growth is -45.3% (active) in the experiment with K-562 leukemia; 139% with MALME-3M melanoma; 107% in the experiment on MDA-MB-231 breast; 93.3% with RXF 393 renal; 106% in the experiment on SF-268 CNS; 104% in the experiment on SF-295 CNS. Moreover, the growth in the experiment on SF-539 CNS is 96.2%; in the experiment with UACC-257 melanoma, 110%; in the experiment with M14 melanoma, 111%; with HCT-15 colon, 62.1%; in the experiment with HT29 colon, -23.2% (active); with SNB-75 CNS, 90.9%. Further, the growth is 115% in the experiment with SNB-19 CNS; 85.8% in the experiment on U251 CNS; 103% with PC-3 prostate; 99.5% in the experiment on SK-MEL-5 melanoma; 110% with UACC-62 melanoma; -83.3% (active) in the experiment on LOX IMVI melanoma. The growth was 99.4% in the experiment on SK-MEL-28 melanoma and 118% with SK-MEL-2 melanoma.
For the compound `Nc1nc(-c2ccccc2Br)nn1-c1nc2ccccc2s1`, the growth with K-562 leukemia was 94.8%; in the experiment on MALME-3M melanoma it was 105%; in the experiment with MDA-MB-231 breast it was 101%; in the experiment with RXF 393 renal it was 104%; in the experiment on SF-268 CNS it was 97.4%; with SF-295 CNS it was 102%. In addition, the growth is 99.6% in the experiment on SF-539 CNS; 89% in the experiment on UACC-257 melanoma; 98.3% in the experiment with M14 melanoma; 97.2% in the experiment on HCT-15 colon; 101% with HT29 colon; 96.7% in the experiment with SNB-75 CNS. In addition, the growth in the experiment on SNB-19 CNS was 97.2%; with U251 CNS it was 107%; in the experiment with PC-3 prostate, 103%; in the experiment on SK-MEL-5 melanoma, 104%; in the experiment with UACC-62 melanoma it was 96.6%; in the experiment on LOX IMVI melanoma, 106%. Besides, the growth with SK-MEL-28 melanoma was 103%; in the experiment with SK-MEL-2 melanoma it was 96.7%.
For `O=C(Nc1ccc(F)cc1F)c1cc(Cl)ccc1O`, the growth in the experiment on K-562 leukemia was 11%; in the experiment with MALME-3M melanoma it was -21.9% (active); in the experiment with MDA-MB-231 breast, 10.3%; in the experiment with RXF 393 renal, 4.05% (active); with SF-268 CNS it was 15%; in the experiment with SF-295 CNS, -8.97% (active). The growth in the experiment with SF-539 CNS is 12.3%; with UACC-257 melanoma, -11% (active); in the experiment on M14 melanoma, 18.8%; with HCT-15 colon, 13.9%; in the experiment on HT29 colon, 31.4%; in the experiment with SNB-75 CNS, -8.57% (active). Further, the growth in the experiment on SNB-19 CNS is 16.2%; in the experiment with U251 CNS it was 3.34% (active); with PC-3 prostate, 6.06% (active); in the experiment with SK-MEL-5 melanoma, -67.5% (active); in the experiment with UACC-62 melanoma, 7.39% (active); in the experiment on LOX IMVI melanoma it was 14.5%. In addition, the figures for the growth in the experiment on SK-MEL-28 melanoma and with SK-MEL-2 melanoma were 25.3% and -25.6% (active), respectively.
Take `C1=CC2(C=C1)OC21CCC2(C=CC3(C2)OC3C2CCCCC2)CC1` (stereo not given): the growth is 113% in the experiment with K-562 leukemia; 108% with MALME-3M melanoma; 108% with MDA-MB-231 breast; 119% in the experiment on RXF 393 renal; 104% in the experiment on SF-268 CNS; 106% with SF-295 CNS. Besides, the growth in the experiment with SF-539 CNS is 101%; in the experiment with UACC-257 melanoma it was 108%; in the experiment on M14 melanoma it was 102%; in the experiment with HCT-15 colon it was 101%; in the experiment with HT29 colon it was 110%; in the experiment on SNB-75 CNS, 94.2%. Further, the growth in the experiment on SNB-19 CNS is 104%; in the experiment with U251 CNS, 99.5%; in the experiment on PC-3 prostate, 101%; in the experiment with SK-MEL-5 melanoma, 106%; in the experiment with UACC-62 melanoma, 99.7%; in the experiment on LOX IMVI melanoma, 92.5%. Further, the growth is 105% in the experiment on SK-MEL-28 melanoma and 104% in the experiment on SK-MEL-2 melanoma.
